From PubChem
Hits are enriched below; roughly 18% of the tested compounds scored in any of these assays.
IL1B secr inh = inflammasome signaling inhibition, IL-1 beta readout; THP-1 LPS/ATP IL-1B secretion, AlphaLISA, 16 h; stronger effect = lower value; activity change, % at 57.5 µM; 360,000 compounds, 4.7% hits; in the data active = activity change below about -50%; inconclusive = mostly about -30% to -49%
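THP-1 cells pretreated 1 hr with compounds (up to 57.5 uM final), then stimulated with LPS (250 ng/mL final) plus ATP (1.25 mM final); secreted IL-1B measured by AlphaLISA after 16 hr, decreased signal indicating inhibition.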
TDP1 cell noCPT = qHTS for Inhibitors of human tyrosyl-DNA phosphodiesterase 1 (TDP1): qHTS in cells in absence of CPT; DT40 Tdp1-/- hTDP1 cells, no CPT, ATP luminescence, 48 h; Potency, µM (highest dose often 46.2 µM), for the others: at the highest dose activity change, negative = growth inhibition, actives largely listed as inhibitors; 420,000 compounds, 15% hits; note: potency is the fitted concentration of half-maximal effect; nearly all actives have a fitted effect of over 55% in size
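Camptothecin absent (DMSO only). Human TDP1-complemented DT40 knockout cells, 400 cells/well, 37 °C for minimum 48 hr; ATP measured via CellTiter-Glo, 30 min dark incubation, luminescence.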
TDP1 inh = TDP1 (human) enzyme inhibition; Q9NUW8; recombinant TDP1, AlphaScreen DNA substrate cleavage; Potency, µM (highest dose often 130 µM), for inactives: at the highest dose activity change, negative = inhibition, most hits filed as inhibitors; 350,000 compounds, 0.28% hits; note: potency is the fitted concentration of half-maximal effect; nearly all actives have a fitted effect of over 40% in size
Target sequence (Q9NUW8 whole entry, looked up): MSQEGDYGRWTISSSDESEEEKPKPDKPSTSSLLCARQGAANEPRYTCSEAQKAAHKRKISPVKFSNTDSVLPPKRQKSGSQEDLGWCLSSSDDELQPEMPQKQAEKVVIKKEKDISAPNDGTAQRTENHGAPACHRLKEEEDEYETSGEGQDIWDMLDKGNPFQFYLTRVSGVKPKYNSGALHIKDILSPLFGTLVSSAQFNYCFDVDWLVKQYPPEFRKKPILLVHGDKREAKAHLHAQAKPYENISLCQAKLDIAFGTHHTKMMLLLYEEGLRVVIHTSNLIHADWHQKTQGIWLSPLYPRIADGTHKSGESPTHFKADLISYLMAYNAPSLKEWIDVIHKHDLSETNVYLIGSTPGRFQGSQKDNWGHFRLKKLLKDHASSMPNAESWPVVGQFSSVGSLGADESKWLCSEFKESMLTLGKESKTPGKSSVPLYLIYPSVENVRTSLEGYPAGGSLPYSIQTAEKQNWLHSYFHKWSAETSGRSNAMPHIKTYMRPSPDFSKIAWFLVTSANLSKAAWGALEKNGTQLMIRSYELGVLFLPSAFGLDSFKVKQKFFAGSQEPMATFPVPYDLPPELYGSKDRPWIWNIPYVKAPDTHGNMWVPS
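Here, a 5' biotin and 3' phosphotyrosine-FITC DNA oligonucleotide reports Tdp1 activity: intact substrate bridges AlphaScreen beads, while cleavage leaves a 3' phosphate and drops signal. All incubations at room temperature.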
TDP1 cell CPT = DT40-hTDP1 cell growth loss with CPT; AID 686979; Potency, µM (highest dose often 46.2 µM), for the others: at the highest dose activity change, negative = growth inhibition, hits mostly inhibitors; 420,000 compounds, 12% hits; chicken DT40 Tdp1-/-;hTDP1 cells + 20 nM CPT, ATP luminescence, 48 h; note: potency is the fitted concentration of half-maximal effect; nearly all actives have a fitted effect of over 55% in size
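Cell growth measured by CellTiter-Glo luminescence after a minimum 48 h, 37 C compound exposure with 20 nM CPT in Tdp1-knockout DT40 cells stably expressing hTDP1, seeded 400/well; qHTS titration format.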
CtBP-E1A blk = CtBP/E1A binding inhibition | AlphaScreen GST-E1A/His-CtBP binding, 1536-well; stronger effect = lower value | AID 651724 | 340,000 compounds, 0.49% hits | activity change, % (no concentration beside the values); in the data active = activity change below about -65%; inconclusive = mostly about -30% to -63%
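AlphaScreen with 125 nM GST-E1A and 125 nM His-CtBP (5X stocks) in Tris pH 8.0, 300 mM NaCl, BSA, Tween 20, TCEP. Compounds preincubated 2 h at 37 deg C, then glutathione donor/nickel acceptor beads added for 1 h at 37 deg C in dark.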
Six1-Eya2 inh = inhibitors of human Six1/Eya2 interaction; AlphaScreen GST-Six1/His-Eya2 binding, biochemical; stronger effect = lower value; activity change, % (test concentration not listed); 360,000 compounds, 0.56% hits; in the data active = activity change below about -65%; inconclusive = mostly about -30% to -63%
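Homogeneous AlphaScreen proximity assay pairing GST-Six1 with His-tagged Eya2 (added as 5X mix: 250 nM and 500 nM) in 50 mM Tris pH 8.0, 300 mM NaCl, 1 mM TCEP. Glutathione donor and nickel acceptor beads; 1 h, 37 °C, dark.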
Active calls of the source: *. Unless noted, calls come from the whole dose curve; as a rule, active = well fitted curve in the direction sought with a large enough effect; inconclusive = small, poorly fitted or top-dose-only effect, or another doubt; inactive = no such curve, though single readings can be large; an effect the other way counts as inactive or inconclusive. % is set by controls: 0 for no effect and ±100 for the full control effect.

Screening Cc1cc(-c2ccccc2)nc(N(C)C)c1S(C)(=O)=O returned IL1B secr inh -6, TDP1 cell noCPT inconclusive, TDP1 inh 5%, TDP1 cell CPT inconclusive, CtBP-E1A blk 10 and Six1-Eya2 inh 16.
Cc1cc2nc(-c3ccco3)c(CC(C)(C)C)n2c(C)c1Br was read as IL1B secr inh -7, TDP1 cell noCPT 23µM*, TDP1 cell CPT 23µM*, CtBP-E1A blk -17 and Six1-Eya2 inh 1.
Screening Cc1ccc(S(=O)(=O)N(C)C[C@H]2Oc3ncc(-c4ccccc4)cc3C(=O)N([C@@H](C)CO)C[C@@H]2C)cc1 returned IL1B secr inh -28, TDP1 cell noCPT 13µM*, TDP1 cell CPT inconclusive, CtBP-E1A blk -2 and Six1-Eya2 inh 6.
Screening O=C1C(=Cc2ccc(Cl)cc2)CCc2ccccc21 returned IL1B secr inh -9, TDP1 cell noCPT inconclusive, TDP1 cell CPT 21µM*, CtBP-E1A blk 3 and Six1-Eya2 inh 1.
For CCOc1ccccc1NC(=O)Cn1c(=O)n(Cc2ccccc2)c(=O)c2c3c(sc21)CN(C(C)=O)CC3 the results were TDP1 cell noCPT inconclusive, TDP1 inh -5% and TDP1 cell CPT inconclusive.
For CN(C)c1cc[n+](CC(=O)Nc2c(Cl)cc(Cl)cc2Cl)cc1 the results were IL1B secr inh -26, TDP1 cell noCPT 6.5µM*, TDP1 inh -3%, TDP1 cell CPT 7.3µM*, CtBP-E1A blk 10 and Six1-Eya2 inh 2.
`Cc1cc(/N=C/N(C)C)on1` gave IL1B secr inh -2, TDP1 cell noCPT 6%, TDP1 inh -4%, TDP1 cell CPT -1%, CtBP-E1A blk 9 and Six1-Eya2 inh 1.
Screening COc1ccc(NC(=O)CCCN(C)S(=O)(=O)c2ccc(C)cc2)cc1 returned IL1B secr inh -6, TDP1 cell noCPT inconclusive, TDP1 inh 0%, TDP1 cell CPT inconclusive, CtBP-E1A blk 2 and Six1-Eya2 inh 2.
For CN1C(=O)/C(=C/c2ccc3c(c2)OCO3)N=C1c1ccccc1 the results were IL1B secr inh 15, TDP1 cell noCPT -22%, TDP1 inh -5%, TDP1 cell CPT inconclusive, CtBP-E1A blk 8 and Six1-Eya2 inh 2.
CC1(C(=O)Nc2ccc3c(c2)OCCO3)CCN1Cc1ccccc1OC(F)F (stereo not given) was read as IL1B secr inh 10, TDP1 cell noCPT inconclusive, TDP1 cell CPT inconclusive, CtBP-E1A blk 0 and Six1-Eya2 inh -3.
Screening CC(C)CCNC(=O)c1ccc2c(c1)NC(=O)C(CS(=O)(=O)Cc1ccc(F)cc1)N2 (stereo not given) returned TDP1 cell noCPT 16µM*, TDP1 inh 1% and TDP1 cell CPT 16µM*.
`CCC1=NC(c2ccc(Br)cc2)N(O)C1(C)C` (stereo not given) gave IL1B secr inh -9, TDP1 cell noCPT 1%, TDP1 inh -2%, TDP1 cell CPT -1%, CtBP-E1A blk 4 and Six1-Eya2 inh 2.
`CC1CCN(S(=O)(=O)c2nnc(NC(=O)c3ccccc3Br)s2)CC1` gave IL1B secr inh inconclusive, TDP1 cell noCPT -12%, TDP1 cell CPT -26%, CtBP-E1A blk -12 and Six1-Eya2 inh 4.
O=C(NCc1cccnc1)c1ccc(NC(=O)c2ccc(Br)cc2)cc1 was read as IL1B secr inh 53, TDP1 cell noCPT 15µM*, TDP1 inh -13%, TDP1 cell CPT 9.2µM*, CtBP-E1A blk -3 and Six1-Eya2 inh 0.
Screening CCCOc1ccc(F)cc1-c1cc(C(=O)Nc2ccc(C(C)C)cc2)[nH]n1 returned IL1B secr inh 0, TDP1 cell noCPT 26µM*, TDP1 cell CPT inconclusive, CtBP-E1A blk 0 and Six1-Eya2 inh 24.
